Test results as given in PubChem BioAssay AID1159580 (chemical genetic matrix, 2015).
Hit rate of the full screen: of about 5,500 compounds, about 2,000 (36%) were called active. Another 18% or so got no clear call; they are omitted. Rule as the data show it: active = normalized growth mostly below about 0.91 (no sharp cut-off); inconclusive = no clear call, values can overlap the other calls; inactive = mostly above about 0.92. The list shows a part of the results.

Experiment: chemical genetic growth profiling, strain panel (AID 1159580);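 also: tested at 20 µM; growth read once vehicle control cultures reached saturation at 30 °C; 1 = growth at the plate median or of vehicle wells; lower values mean less growth of the strain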
Conditions: growth OD

Measured: normalized growth

COC(=O)C[C@H]1C(C)(C)C(=O)[C@@H]2CC3=C(CC[C@]4(C)C3=CC(=O)O[C@H]4c3ccoc3)[C@@]1(C)C2=O
inactive: S. cerevisiae deletion strains, locus YJL168C, strain set2, stronger effect = lower value 1.02 | S. cerevisiae deletion strains, locus YJL187C, strain SWE1 (second series), stronger effect = lower value 1.01 | S. cerevisiae deletion strains, locus YJL187C, strain SWE1, stronger effect = lower value 0.993 | S. cerevisiae deletion strains, locus YJR066W, strain TOR1, stronger effect = lower value 0.928 | S. cerevisiae deletion strains, locus YKL009W, strain mrt4, stronger effect = lower value 1.01 | S. cerevisiae deletion strains, locus YKL068W, stronger effect = lower value 1.01 | S. cerevisiae deletion strains, locus YKL085W, strain MDH1 (second series), stronger effect = lower value 1.01 | S. cerevisiae deletion strains, locus YKL085W, strain MDH1, stronger effect = lower value 1.01 | S. cerevisiae deletion strains, locus YKL160W, strain elf1, stronger effect = lower value 0.995 | S. cerevisiae deletion strains, locus YKR001C, strain vps1, stronger effect = lower value 1.01 | S. cerevisiae deletion strains, locus YKR026C, strain gcn3, stronger effect = lower value 0.975 | S. cerevisiae deletion strains, locus YKR091W, strain srl3, stronger effect = lower value 0.984 | S. cerevisiae deletion strains, locus YLL001W, strain dnm1, stronger effect = lower value 1 | S. cerevisiae deletion strains, locus YLL026W, stronger effect = lower value 0.982 | S. cerevisiae deletion strains, locus YLL041C, strain sdh2, stronger effect = lower value 0.972 | S. cerevisiae deletion strains, locus YLR027C, strain aat2, stronger effect = lower value 0.984 | S. cerevisiae deletion strains, locus YLR039C, strain RIC1, stronger effect = lower value 1.03 | S. cerevisiae deletion strains, locus YLR058C, strain SHM2, stronger effect = lower value 1.01 | S. cerevisiae deletion strains, locus YLR102C, strain apc9, stronger effect = lower value 1.02 | S. cerevisiae deletion strains, locus YLR113W, strain HOG1, stronger effect = lower value 1.02 | S. cerevisiae deletion strains, locus YLR221C, strain rsa3, stronger effect = lower value 0.958 | S. cerevisiae deletion strains, locus YLR258W, strain gsy2, stronger effect = lower value 0.961 | S. cerevisiae deletion strains, locus YLR262C, strain YPT6 (second series), stronger effect = lower value 1.04 | S. cerevisiae deletion strains, locus YLR262C, strain YPT6, stronger effect = lower value 1.09 | S. cerevisiae deletion strains, locus YLR268W, strain sec22, stronger effect = lower value 1.01 | S. cerevisiae deletion strains, locus YLR320W, strain mms22, stronger effect = lower value 0.963 | S. cerevisiae deletion strains, locus YLR342W, strain FKS1, stronger effect = lower value 0.963 | S. cerevisiae deletion strains, locus YLR357W, strain rsc2, stronger effect = lower value 0.963 | S. cerevisiae deletion strains, locus YLR370C, strain arc18, stronger effect = lower value 0.956 | S. cerevisiae deletion strains, locus YLR371W, strain rom2, stronger effect = lower value 1.02 | S. cerevisiae deletion strains, locus YLR384C, strain iki3, stronger effect = lower value 0.968 | S. cerevisiae deletion strains, locus YLR418C, strain cdc73, stronger effect = lower value 1.03 | S. cerevisiae deletion strains, locus YML016C, strain PPZ1, stronger effect = lower value 1.05 | S. cerevisiae deletion strains, locus YML032C, strain rad52, stronger effect = lower value 1.01 | S. cerevisiae deletion strains, locus YML120C, strain ndi1, stronger effect = lower value 0.976 | S. cerevisiae deletion strains, locus YML124C, strain tub3, stronger effect = lower value 1.01 | S. cerevisiae deletion strains, locus YMR058W, strain fet3, stronger effect = lower value 0.993 | S. cerevisiae deletion strains, locus YMR078C, strain ctf18, stronger effect = lower value 1.03 | S. cerevisiae deletion strains, locus YMR125W, strain sto1, stronger effect = lower value 0.975 | S. cerevisiae deletion strains, locus YMR129W, stronger effect = lower value 0.988 | S. cerevisiae deletion strains, locus YMR205C, strain PFK2, stronger effect = lower value 0.997 | S. cerevisiae deletion strains, locus YMR223W, strain ubp8, stronger effect = lower value 1.01 | S. cerevisiae deletion strains, locus YMR231W, strain pep5, stronger effect = lower value 0.953 | S. cerevisiae deletion strains, locus YMR307W, strain GAS1, stronger effect = lower value 1.03 | S. cerevisiae deletion strains, locus YNL067W, strain RPL9B, stronger effect = lower value 1.01 | S. cerevisiae deletion strains, locus YNL071W, strain lat1, stronger effect = lower value 0.972 | S. cerevisiae deletion strains, locus YNL183C, strain NPR1, stronger effect = lower value 0.942 | S. cerevisiae deletion strains, locus YNL209W, strain ssb2, stronger effect = lower value 0.984 | S. cerevisiae deletion strains, locus YNL233W, strain BNI4, stronger effect = lower value 0.984 | S. cerevisiae deletion strains, locus YNL248C, strain rpa49, stronger effect = lower value 0.977 | S. cerevisiae deletion strains, locus YNL250W, strain rad50, stronger effect = lower value 1.02 | S. cerevisiae deletion strains, locus YNL271C, strain bni1, stronger effect = lower value 1.01 | S. cerevisiae deletion strains, locus YNL298W, strain CLA4, stronger effect = lower value 1.02 | S. cerevisiae deletion strains, locus YNL307C, strain MCK1, stronger effect = lower value 1.02 | S. cerevisiae deletion strains, locus YNL322C, strain KRE1 (second series), stronger effect = lower value 0.966 | S. cerevisiae deletion strains, locus YNR049C, strain mso1, stronger effect = lower value 0.975 | S. cerevisiae deletion strains, locus YNR052C, strain pop2, stronger effect = lower value 1.03 | S. cerevisiae deletion strains, locus YOL012C, strain htz1 1.95 | S. cerevisiae deletion strains, locus YOL147C, strain pex11, stronger effect = lower value 1.01 | S. cerevisiae deletion strains, locus YOR001W, strain rrp6, stronger effect = lower value 0.946 | S. cerevisiae deletion strains, locus YOR061W, strain CKA2, stronger effect = lower value 1 | S. cerevisiae deletion strains, locus YOR069W, strain VPS5, stronger effect = lower value 1 | S. cerevisiae deletion strains, locus YOR070C, strain gyp1, stronger effect = lower value 0.979 | S. cerevisiae deletion strains, locus YOR080W, strain dia2, stronger effect = lower value 0.966 | S. cerevisiae deletion strains, locus YOR083W, strain WHI5, stronger effect = lower value 1.01 | S. cerevisiae deletion strains, locus YOR106W, strain vam3, stronger effect = lower value 0.974 | S. cerevisiae deletion strains, locus YOR136W, strain idh2, stronger effect = lower value 1.01 | S. cerevisiae deletion strains, locus YOR144C, strain elg1, stronger effect = lower value 1 | S. cerevisiae deletion strains, locus YOR184W, strain ser1, stronger effect = lower value 1 | S. cerevisiae deletion strains, locus YOR231W, strain MKK1, stronger effect = lower value 0.99 | S. cerevisiae deletion strains, locus YOR265W, strain rbl2, stronger effect = lower value 0.972 | S. cerevisiae deletion strains, locus YOR270C, strain vph1, stronger effect = lower value 0.963 | S. cerevisiae deletion strains, locus YOR290C, strain snf2, stronger effect = lower value 0.992 | S. cerevisiae deletion strains, locus YOR316C, strain cot1, stronger effect = lower value 1 | S. cerevisiae deletion strains, locus YPL051W, strain arl3, stronger effect = lower value 1 | S. cerevisiae deletion strains, locus YPL078C, strain atp4, stronger effect = lower value 0.996 | S. cerevisiae deletion strains, locus YPL106C, strain sse1, stronger effect = lower value 0.952 | S. cerevisiae deletion strains, locus YPL240C, strain hsp82, stronger effect = lower value 0.978 | S. cerevisiae deletion strains, locus YPL256C, strain CLN2, stronger effect = lower value 0.961 | S. cerevisiae deletion strains, locus YPR119W, strain clb2, stronger effect = lower value 1.01 | S. cerevisiae deletion strains, locus YPR141C, strain kar3, stronger effect = lower value 1.02 | S. cerevisiae deletion strains, locus YPR163C, strain tif3, stronger effect = lower value 1 | S. cerevisiae deletion strains, locus YPR167C, strain met16, stronger effect = lower value 1.02 | S. cerevisiae deletion strains, strain wtn01, stronger effect = lower value 1 | S. cerevisiae strains, strain wild type, stronger effect = lower value 0.992
